Measured potencies and affinities stand elsewhere.
Experiments:
[1] = tested on: Klebsiella pneumoniae; settings: Concentration 32 ug.mL-1;; ASSAY_TEST Inhibition of Bacterial Growth; detection method Absorption (OD600); MEDIA CAMHB; plate type 384well; NBS; CORNING #3640; time 18 hr
[2] = tested on: Candida albicans; settings: Concentration 32 ug.mL-1; ASSAY_TEST Inhibition of Fungal Growth; detection method Absorption (OD530)
[3] = tested on: Cryptococcus neoformans; settings: Concentration 32 ug.mL-1; ASSAY_TEST Inhibition of Fungal Growth; detection method Resazurin; Absorption (OD600-OD570); plate type 384well; NBS; CORNING #3640

SMILES | Inhibition [1] [%] | Inhibition [2] [%] | Inhibition [3] [%]
COc1ccccc1N1CCN(C(=O)CSc2nc3ccccc3n3c(C(C)C)nnc23)CC1 | 6.45 | -2.8 | -16.67
Cc1nnc2c(SCC(=O)Nc3ccc4c(c3)OCCO4)nc3ccccc3n12 | 9.06 | 1.7 | -7.59
Cc1ccc(NC(=O)CSc2nc3ccccc3n3c(C(C)C)nnc23)c(Cl)c1 | 0.92 | 27.99 | -3.15
Cc1nnc2ccc(S(=O)(=O)N(Cc3cc(F)cc(F)c3)c3ccc(F)cc3)cn12 | 7.75 | 0.47 | -6.16
Cc1ccc(Sc2nccn3c(=O)n(CC(=O)Nc4ccc(C)c(Cl)c4)nc23)c(C)c1 | 10.52 | -2.58 | -26.74
Cc1cccc(N(Cc2ccccc2)S(=O)(=O)c2cccn3c(C)nnc23)c1 | 11.16 | 8.73 | -3.61
Cc1ccc(Oc2nccn3c(=O)n(CC(=O)N4CCN(c5ccc(F)cc5)CC4)nc23)cc1 | 19.83 | 0.18 | -7.7
NC(=O)Cn1nc2n(CCC(=O)NC3CCCCC3)c(=O)c3ccccc3n2c1=O | 14.53 | 0.47 | -26.54
CCCN(C)c1nccn2c(=O)n(CC(=O)Nc3ccc(Br)cc3)nc12 | 7.69 | 3.8 | -7.69
CCc1ccc(NC(=O)Cn2c(=O)c3nnc(C(C)C)n3c3ccccc32)cc1 | 8.25 | 26.99 | -22.84
C=Cc1ccc(CSc2nnc3c(=O)n(-c4ccc(F)cc4)ccn23)cc1 | 9.66 | 4.46 | -8.26
CC(C)c1nnc2c(=O)n(CC(=O)Nc3cccc(C#N)c3)c3ccccc3n12 | 14.72 | 2.88 | -33.67
CCCn1c(=O)c2sccc2n2c(=O)n(Cc3ccc(Cl)cc3)nc12 | 4.43 | 0.41 | -22.99
COc1cccc(-n2ccn3c(SCC(=O)Nc4cc(F)ccc4F)nnc3c2=O)c1 | 6.91 | 7.1 | -8.94
COc1ccc(Cn2nc3ccc(-c4ccc(Cl)cc4)nn3c2=O)cc1F | 16.23 | 0.27 | -15.51
COc1ccc(C(C)NC(=O)CCc2nnc3ccc(-c4ccc(C)c(C)c4)nn23)cc1OC (centres undefined) | 11.56 | 3.04 | -6.29
CCCNC(=O)Cn1nc2n(Cc3cccs3)c(=O)c3sccc3n2c1=O | 9.05 | -0.4 | -15.54
O=C(Cn1nc2c3c4c(sc3ncn2c1=O)CCCC4)NCc1ccccc1Cl | 0.41 | 2.22 | -5.52
COc1ccc(CNC(=O)Cn2nc3c(SC4CCCCC4)nccn3c2=O)cc1 | 14.45 | 17.79 | -15.36
COC(=O)c1ccc(NC(=O)Cn2nc3c4cc(-c5ccc(F)cc5)nn4ccn3c2=O)cc1 | 11.64 | 3.5 | -12.29
COc1ccc(C)cc1NC(=O)Cn1nc2c3cc(-c4ccc(C)c(C)c4)nn3ccn2c1=O | 11.68 | 0.52 | -9.82
CCc1nnc2c(S(=O)(=O)N(Cc3cc(F)cc(F)c3)c3cccc(F)c3)cccn12 | 12.81 | 4.8 | -5.16
Cc1ccc(Oc2nccn3c(=O)n(CC(=O)Nc4ccc(Br)cc4)nc23)cc1 | 6.74 | 10.23 | -16.67
N#CCSc1nnc2c(=O)n(-c3ccc(Br)cc3)ccn12 | 12.03 | 1.63 | -7.07
O=S(=O)(c1cccn2c(SCc3c(F)cccc3Cl)nnc12)N1CCCC1 | 5.57 | -0.64 | -6.69
Cc1cccc(CN(c2ccccc2)S(=O)(=O)c2cccn3c(C)nnc23)c1 | 4.77 | -0.3 | -6.4
CC(C)c1nnc2c(=O)n(CC(=O)Nc3cccc(Cl)c3)c3ccccc3n12 | 4.29 | 3.06 | -36.03
CCCCN(C)c1ccc2nnc(CCc3nc(-c4ccc(C(F)(F)F)cc4)no3)n2n1 | 5.43 | 2.75 | -13.06

Source: ChEMBL document CHEMBL4513146, “CO-ADD screening of Karazin Kharkiv National University (Ukraine) compounds”
